Measured values published in PubChem BioAssay (NCI).
About 83,000 compounds went through this panel and 20% of them were active in at least one assay; those are over-represented in the sample as a whole.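 For each line, cells grew in 96-well plates with the test compound present at a single concentration for 48 hours.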 Values without a mark were called inactive. The source made the active and inactive calls. Rule for the calls: active = growth percent below 10; inactive = the rest.

Each compound was assayed on MDA-MB-468 breast (assay: NCI-60 one-dose screen, 48 h (100 = growth as untreated, 0 = no growth, -100 = all killed)). Conditions: 10 µM unless noted.

| Compound | growth |
| --- | --- |
| O=C(NCCCl)c1cc(Cl)cc(Cl)c1 | 108% |
| COc1cc2nc(C(=O)N3CCCCC3)cc(Nc3ccccc3)c2cc1OC | 131% |
| CC1O[C@@H]2C[C@@](O)([C@H]1O)n1c3ccccc3c3c4c(c5c6ccccc6n2c5c31)C(=O)NC4=O (stereo not given in full) | 3.51% (active) |
| CC(=O)N(O)CCCCCNC(=O)CCC(=O)N(O)CCCCCNC(=O)CCC(=O)N(O)CCCCCN(CCCCCCCCCC[P+](c1ccccc1)(c1ccccc1)c1ccccc1)CCCCCCCCCC[P+](c1ccccc1)(c1ccccc1)c1ccccc1 | -42.6% (active) |
| COc1cc(-c2cccc([N+](=O)[O-])c2)c(-c2nc(-c3ccccc3)c(-c3ccccc3)n2C2CC2)cc1OC | 49.4% |
| O=C1c2ccccc2C(=O)c2c1oc1c2c(=O)[nH]c2ccccc21 | -8.43% (active) |
| Nc1ccc(N)c2c1C(=O)c1cccc([N+](=O)[O-])c1C2=O | 54.8% |
| O=[N+]([O-])c1ccc(O)cc1Br | 106% |
| CN1Cn2c(ccc2C(F)(F)F)C(=O)CS1(=O)=O | 115% |
| CCC#CC[C@H](O)C/C=C1/C(=O)C=C[C@@H]1C/C=C\CCCC(=O)OC | 12.4% |
| C=CCn1c(SCC(=O)Nc2ccc(C(=O)/C=C/c3cc(OC)c(OC)c(OC)c3)cc2)nnc1-c1ccc(Cl)cc1 | 2.35% (active) |
| COc1ccc(O)c(-c2cc(-c3ccccc3)c(C#N)c(=O)[nH]2)c1 | 92.8% |
| CC1=C(C(=O)OCC2CCN(C(=O)OC(C)(C)C)CC2)[C@H](c2cccc(Br)c2)C2=C(CC(C)(C)CC2=O)N1 | 29.7% |
| CCOC(=O)/C(=C/c1ccccc1)C(=O)c1ccccc1 | 85.6% |
| CCSc1nc(-c2ccco2)n2nc(-c3ccco3)cc2n1 | -67.7% (active) |
| CCCCCCCCCCCCNC(=S)N/N=C/c1ccccc1O | 53.1% |
| CC/C(=C(/c1ccc(Cl)cc1)c1ccc(OCCN2CCOCC2)cc1)c1ccccc1 | 91% |
| CCCCc1oc2ccccc2c1C(=O)c1ccc(O)cc1 | 78.4% |
| CCOC(=O)Oc1c(OC)cc(C(=O)c2ccc(OC)c(O)c2OC)cc1OC | 19.8% |
| Clc1ccc2c(c1)N(c1ncnc3ccc(-c4cnc5[nH]ccc5c4)cc13)CC2 | -4.95% (active) |

| Compound | growth |
| --- | --- |
| CCCCC1CCc2cccc3c(SCC(=O)N(C)c4ccc(Cl)cc4)cc[n+]1c23 (stereo not given) | 106% |
| O=C(Nc1ccccc1S)c1ccccc1 | 115% |
| COc1ccc(C2c3[nH]c4ccc(Cl)cc4c3CCN2c2oc(CO)nc2C#N)cc1 (stereo not given) | 25.2% |
| CCN(CC)CCNc1nc2ccccc2c2c(=O)c3cc(Cl)ccc3sc12 | 56.2% |
| [2H]C1([2H])[C@H](C)O[C@H](C)C([2H])([2H])N1c1ccc(NC(=O)c2cccc(-c3ccc(OC(F)(F)F)cc3)c2C)cn1 | 41.9% |
| CNC(=O)c1cc(Oc2ccc(NC(=O)Nc3ccc(Cl)c(SC)c3)c(F)c2)ccn1 | 13.6% |
| CN(C)c1ccc(/C=C\c2cccc[n+]2C)cc1 | 4.18% (active) |
| COc1ccc(C(=O)/C=C/c2c(C(F)(F)F)nc3sccn23)cc1OC | -21.1% (active) |
| CC(=O)Nc1ccc(S(=O)(=O)NC(CCC(=O)Nc2ccc(Cl)cc2)C(=O)O)cc1 (stereo not given) | 98.8% |
| Cc1cc(-c2ccccc2)c(C)n1Cc1ccc(Cl)cc1 | 27.7% |
| O=C(CCCCCCC(=O)Nc1ccccc1)NO | 12.1% |
| Clc1ccc2[nH]cc(-c3nn4cc(-c5ccncc5)nc4s3)c2c1 | 42.4% |
| O=C1Nc2ccccc2/C1=C/C(=O)c1ccc(N2CCOCC2)cc1 | 85% |
| N#C/C(=C/C=C/c1ccccc1)S(=O)c1ccccc1 (stereo not given) | -56% (active) |
| Clc1ccc2c(c1)N(c1ncnc3ccc(-c4cnc5[nH]ncc5c4)cc13)CC2 | 3.65% (active) |
| CC(=O)c1c(C)[nH]c(-c2nc3ccc(N4CCN(C)CC4)cc3[nH]2)c1-c1ccc2c(c1)OCCO2 | 12.6% |
| COc1ccc(-c2cc(-c3cc(OC)c(OC)c(OC)c3)c(C#N)c(=O)n2CCCCC(=O)O)cc1 | 109% |
| CCNC(=O)CCCCC(=O)c1c(C)[nH]c(/C=C2\N=C(c3ccc[nH]3)C=C2OC)c1C | -22.7% (active) |
| CS(=O)(=O)c1ccc(C(=O)N/N=C/c2ccccc2O)cc1 | 64.7% |
| CC1(c2ccccc2O)NN=C(/N=C/c2cccc([N+](=O)[O-])c2)N1C(Cc1c[nH]c2ccccc12)C(=O)O (stereo not given) | 103% |
